# Records with an inconclusive call do not appear. The source made the active and inactive calls. The call rests on the fitted dose curve; in most records, active means well fitted inhibition curve with a large enough effect; inconclusive means small, poorly fitted or top-dose-only effect; inactive means flat fitted curve, though single readings scatter.
# Assays:
# Assay in all cases: qHTS profiling for inhibitors of Plasmodium falciparum proliferation (AID 504749); further: nearly all actives have a fitted effect of over 60% in size
# Conditions in all cases: P. falciparum in erythrocytes, SYBR Green DNA, 72 h; series mostly up to 28.7 µM
# CP335 = system: CP335
# Outline: (§1)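 Parasite proliferation within erythrocytes, 72 h exposure. Endpoint: SYBR Green I fluorescence after overnight lysis at room temperature. Controls: 0.29 uM artemisinin, DMSO.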
# DIV14 = system: DIV14
# Outline: as §1
# DIV17 = system: DIV17
# Outline: as §1
# DIV30 = system: DIV30
# Outline: as §1
# Dd2 = system: Dd2
# Outline: as §1
# ECU = system: ECU
# Outline: as §1
# CP329 = system: CP329
# Outline: as §1
# DFO2036 = system: DFO2036
# Outline: as §1
# FAB9 = system: FAB9
# Outline: as §1
# CP325 = system: CP325
# Outline: as §1
# Potency means the concentration at half of the fitted maximal effect.
Compound,Potency (CP335),Potency (DIV14),Potency (DIV17),Potency (DIV30),Potency (Dd2),Potency (ECU),Potency (CP329),Potency (DFO2036),Potency (FAB9),Potency (CP325)
OCCN1CCN(CCCN2c3ccccc3Sc3ccc(Cl)cc32)CC1,2.56 µM (active),5.73 µM (active),5.1 µM (active),inactive,3.55 µM (active),3.16 µM (active),,,,
CNCCCC1c2ccccc2C=Cc2ccccc21,,,2.56 µM (active),,,inactive,inactive,inactive,inactive,
CN(C)CCN(Cc1ccccc1)c1ccccn1,,,,,,inactive,inactive,inactive,inactive,
CC(C)(C)C(=O)C(Oc1ccc(Cl)cc1)n1ccnc1 (stereo not given),,13.5 µM (active),13.5 µM (active),12 µM (active),11.2 µM (active),10 µM (active),inactive,12.6 µM (active),inactive,
CCN(CC)CCNC(=O)c1c(C)[nH]c(/C=C2\C(=O)Nc3ccc(F)cc32)c1C,12 µM (active),4.78 µM (active),5.36 µM (active),13.5 µM (active),11.2 µM (active),7.94 µM (active),12 µM (active),8.91 µM (active),,
COc1ccc2[nH]c(S(=O)Cc3ncc(C)c(OC)c3C)nc2n1 (stereo not given),,3.38 µM (active),4.78 µM (active),,12.6 µM (active),6.31 µM (active),inactive,,,inactive
O=C(O)c1ccccn1,,,inactive,inactive,inactive,inactive,inactive,inactive,inactive,inactive
Cc1cc(N)c2ccccc2[n+]1CCCCCCCCCC[n+]1c(C)cc(N)c2ccccc21,,0.161 µM (active),0.287 µM (active),0.256 µM (active),0.0631 µM (active),2.51 µM (active),0.642 µM (active),0.0794 µM (active),0.199 µM (active),0.572 µM (active)
CSc1ccc2c(c1)N(CCC1CCCCN1C)c1ccccc1S2 (stereo not given),,10.7 µM (active),10.7 µM (active),,,11.2 µM (active),,,,
Cc1ccc2nc(N)[nH]c(=O)c2c1Sc1ccncc1,,,,inactive,11.2 µM (active),,,10 µM (active),,

# Source: PubChem BioAssay (NCATS)
